Several values for one entry are separate records, joined by “and”; a condition that tells them apart may be missing. Identical values can stand only once. Records with an inconclusive call do not appear. Activity calls are given as the source filed them. The call rests on the fitted dose curve.
On the % scale 0 is the no-effect control and ±100 the full control effect; potency means the concentration at half of the fitted maximal effect.

This test is described as follows: qHTS assay for small molecule agonists of the p53 signaling pathway (AID 651631). Further: nearly all actives have a fitted effect of over 15% in size. As to conditions: HCT-116 p53RE-bla reporter, beta-lactamase FRET ratio, 16 h; series mostly up to 73.3 µM; activation: at the top concentration. The procedure, abridged:
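Readout was fluorescence from the LiveBLAzer FRET substrate, applied for 2 h at room temperature after 16 h compound exposure at 37 °C. Cells were the p53RE-bla HCT-116 line, with beta-lactamase driven by p53 response elements.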
For orientation: Quantitative high-throughput screening tests each substance at several concentrations.
Take `CC(C)=CCN1CC[C@]2(C)c3cc(O)ccc3C[C@H]1[C@H]2C`: the “activation” value is -5.42% (inactive).

Take `CN[C@@]1(c2ccccc2Cl)CCCCC1=O`: the “activation” value was -2.73% (inactive).

Turning to `CCNC1(c2cccs2)CCCCC1=O` (centres undefined), the “activation” value was -1.38% [at 34.7 µM] (inactive).

Take `CNC(C)CC1CCCCC1` (centres undefined): the “activation” value is -2.05% (inactive).

As to `CCC1(c2ccccc2)C(=O)NC(=O)N(C)C1=O` (centres undefined), the “activation” value was -2.06% (inactive).

Take `COc1cc([C@@H]2c3cc4c(cc3[C@@H](O)[C@H]3COC(=O)[C@H]23)OCO4)cc(OC)c1O`: the Potency is 0.168 µM (active).

As to `CNC(C)Cc1ccccc1` (centres undefined), the “activation” value is -2.97% (inactive).

In the case of `CN[C@@H](C)Cc1ccccc1`, the “activation” value was -3.37% (inactive).

With `O=C1C[C@@H]2OCC=C3CN4CC[C@]56c7ccccc7N1[C@H]5[C@H]2[C@H]3C[C@H]46` (tested in a mixture with another compound), the “activation” value is -3.89% (inactive).

Take `O=c1ccc2cc(O[C@@H]3O[C@H](CO)[C@@H](O)[C@H](O)[C@H]3O)c(O)cc2o1`: the Potency was 7.17 µM (active).

With `C/C=C(\CC)C(=O)NC(N)=O`, the “activation” value is -2.27% (inactive).

For `C[C@]12CCC(=O)C[C@@H]1CC[C@@H]1[C@@H]2CC[C@@]2(C)[C@H]1CC[C@]2(C)O`, the “activation” value was -3.3% (inactive).

With `Cc1nnc2n1-c1ccc(Cl)cc1C(c1ccccc1)=NC2`, the “activation” value was -3.28% (inactive).

For the compound `N#CC(C#N)=Cc1cc(O)c(O)c(O)c1`, the “activation” value is -4.82% (inactive).

With `CCCSc1cc(OC)c(CCN)cc1OC`, the Potency is 32.5 µM (active).

For the compound `O=C(O)CCCO`, the “activation” value is -2.29% [at 95.1 µM] (inactive).

Regarding `Oc1ccc2c3c1O[C@H]1[C@@H](O)C=C[C@H]4[C@H](C2)NCC[C@@]341`, the “activation” value is -4.11% (inactive).

Consider `COC(=O)[C@H]1[C@@H](OC(=O)c2ccccc2)C[C@@H]2CC[C@H]1N2C`, for which the “activation” value was -2.81% (inactive).

On to `O=C1CN=C(c2ccccc2)c2cc(Cl)ccc2N1`, for which the “activation” value is -2.88% (inactive).

In the case of `C=C[C@H]1CN2CC[C@H]1C[C@H]2[C@H](OC(=O)OCC)c1ccnc2ccc(OC)cc12`, the “activation” value is -2.25% (inactive).

Take `CCc1cc(OC)c(C[C@@H](C)N)cc1OC`: the “activation” value was -3.06% [at 95.1 µM] (inactive).

Turning to `CC(C)[C@H]1C(=O)N2CCC[C@H]2[C@]2(O)O[C@](NC(=O)[C@@H]3C[C@@H]4c5cccc6[nH]cc(c56)C[C@H]4N(C)C3)(C(C)C)C(=O)N12`, the “activation” value is -4.96% (inactive).

`C[C@]12CC[C@H]3[C@@H](CCC4=C(Cl)C(=O)CC[C@@]43C)[C@@H]1CC[C@@H]2O`: the “activation” value was 3.3% (inactive).

On to `C[C@@H]1[C@@H]2Cc3ccc(O)cc3[C@@]1(C)CCN2CC1CC1`, for which the “activation” value is -3.3% (inactive).

In the case of `CC(C)C[C@H]1C(=O)N2CCC[C@H]2[C@]2(O)O[C@](NC(=O)[C@@H]3C[C@@H]4c5cccc6[nH]cc(c56)C[C@H]4N(C)C3)(C(C)C)C(=O)N12`, the “activation” value is -2.89% (inactive).

As for `[H+].[H+].[Hg+2].[O-]B([O-])[O-].[c-]1ccccc1`, the Potency was 1.33 µM (active).

As for `C=CCC1([C@@H](C)CCC)C(=O)NC(=O)NC1=O`, the “activation” value was -3.25% (inactive).

Regarding `c1ccc2c(c1)Sc1ccccc1N2C[C@@H]1CN2CCC1CC2`, the “activation” value is -2.33% (inactive).

In the case of `C[C@@H](Cc1ccccc1)NCCC(c1ccccc1)c1ccccc1`, the “activation” value is 6.43% [at 34.7 µM] (inactive).

As to `CC[C@H]1[C@@H]2C[C@H]3[C@@H]4N(C)c5ccccc5[C@]45C[C@@H](C2[C@H]5O)N3[C@@H]1O` (some centres undefined), the “activation” value is -3.39% [at 34.7 µM] (inactive).

As for `CC(N)Cc1ccc2c(c1)OCO2` (centres undefined), the “activation” value is 5.11% (inactive).

As to `CN[C@]1(c2ccccc2Cl)CCCCC1=O`, the “activation” value was -2.81% (inactive).

`C[C@]12CC[C@@H]3c4ccc(OC(=O)N(CCCl)CCCl)cc4CC[C@H]3[C@@H]1CC[C@@H]2OP(=O)(O)O`: the Potency is 7.5 µM (active) and 29.8 µM (active).

`CC(=O)[C@@]1(O)CC[C@H]2[C@@H]3CCC4=CC(=O)CC[C@]4(C)C3(F)[C@@H](O)C[C@@]21C` (some centres undefined): the “activation” value was -2.93% (inactive).

The record behind these values is PubChem BioAssay (Tox21).
